# Source: PubChem (several laboratories)
# This is a sample that favours compounds with a hit; in the whole collection about 2.1% have one here.
# ADAM10 inh – inhibitors of human ADAM10; recombinant ADAM10, EDANS/DABCYL FRET peptide cleavage, 3 h; inhibition, % at 7 µM; 0.62% of 370,000 active; AID 720582;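 active means inhibition above a per-campaign cutoff equal to the mean of compounds falling between control-based bounds plus 3 SD, cut at about 20% in these data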;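 further: 0% = DMSO wells while the 100% control is not disclosed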
# PLC-gamma1 inh – inhibitors of human phospholipase C gamma1 | inhibition, % at 12.2 µM | 0.84% of 370,000 active | AID 720700 | P19174 | purified PLC-gamma1, fluorogenic substrate, fluorescence; in the data active means inhibition above about 9.5%
# ADAM17 inh – ADAM17 inhibition, QFRET primary screen. P78536. recombinant ADAM17, EDANS/DABCYL FRET peptide cleavage. inhibition, % at 6.95 µM. 0.83% of 370,000 active;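 active means inhibition above the mean of compounds lying between control limits plus 3 SD, set per campaign, cut at about 8.5% in these data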;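 further: 0% = DMSO-only wells as the low control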
# Rce1 inhib – yeast Ras-converting enzyme inhibition; 0.27% of 290,000 active; calls only; yeast membranes, quenched prenylated peptide cleavage fluorescence;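 active means fall in fluorescence gain of 50% or more versus controls, with final raw signal at or below 3038400; inconclusive means same 50% fall but final raw signal above 3038400; inactive means fall in fluorescence gain under 50%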;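 further: plate controls were neutral control wells for no effect and wells lacking membranes for full effect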
# Target sequence (Q03530 whole entry, looked up): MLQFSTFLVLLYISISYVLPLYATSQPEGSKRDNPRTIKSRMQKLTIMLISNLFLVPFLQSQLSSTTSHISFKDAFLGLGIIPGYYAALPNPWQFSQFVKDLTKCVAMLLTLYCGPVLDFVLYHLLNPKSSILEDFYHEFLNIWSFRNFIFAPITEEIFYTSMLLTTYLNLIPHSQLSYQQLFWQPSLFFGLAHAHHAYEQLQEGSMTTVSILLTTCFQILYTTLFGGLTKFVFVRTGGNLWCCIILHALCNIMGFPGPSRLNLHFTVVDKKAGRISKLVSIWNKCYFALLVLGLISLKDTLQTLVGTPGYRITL
# PLCb3 inh – inhibitors of human phospholipase C beta3; Purified PLC-beta3, fluorogenic substrate, fluorescence; inhibition, % at 12.2 µM; 0.18% of 370,000 active; AID 720704; in the data active means inhibition above about 11%;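 further: 0% = median of compound wells on plate and 100% = full blocker control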
# Starred values were filed as active, the others as inactive; i = inactive; ? = inconclusive; . = no result shown; + = active, no number.
SMILES,ADAM10 inh,PLC-gamma1 inh,ADAM17 inh,Rce1 inhib,PLCb3 inh
CCCN(CCC)C(=S)NC(=O)c1ccc(Cl)cc1Cl,13,13*,3,i,8
Cc1cc(Oc2cccnc2)ccc1NC(=O)Cc1c(C)[nH]c2ccccc12,-4,-15,-2,.,-18
Cc1cc(C)n(CCc2nc(-c3ccc(F)cc3)cs2)n1,-3,-2,-3,i,1
O=C(NCCc1cccnc1)c1cc(COc2ccc(F)cc2Cl)on1,-2,0,-5,+,-8
Cc1c(CCC(=O)O)c(=O)oc2cc(OCc3cccc(F)c3)ccc12,i,-54,-323,+,-89
COc1cc2c(cc1OC)C(CCc1ccccc1)=NCC2,i,i,i,+,i
O=C(NC1CC1)c1ccc(-n2cccc2)cc1,3,1,-1,i,-3
COc1ccc(C2c3c(-c4ccccc4O)n[nH]c3C(=O)N2Cc2ccco2)cc1 (configuration not stated),16,1,8,i,-6
Cc1ccc(-n2ncc(C(=O)Nc3cc(Cl)cc(Cl)c3)c2C2CCNCC2)cc1C,-3,9.8*,1,i,2
C[C@@H]1CCCCCCCCC(=O)OCCN(C(=O)OC(C)(C)C)[C@H](C)CCCCCCCCC(=O)OCCN1C(=O)OC(C)(C)C,-3,7,8,.,13*
Cc1cc(C)cc(Nc2ccc(C(=O)O)cc2N)c1,-117,-49,-29,+,-58
COCCN1C(=O)/C(=C/c2ccc(Oc3ccc([N+](=O)[O-])cn3)c(OC)c2)SC1=Nc1ccccc1,-6,0,-6,+,0
CC1CC(C)CN(S(=O)(=O)c2ccc3c(c2)CC(C)N3C(=O)C2CC2)C1 (configuration not stated),-2,1,2,i,4
C[C@@]12C(=O)N(c3cccc(F)c3)C(=O)N1[C@H](c1ccc(Cl)cc1)[C@@H]1C(=O)N(C3CCCCC3)C(=O)[C@@H]12,7,1,1,i,4
CC(C)(C)C(=O)Cn1ncc(Br)c(Br)c1=O,-3,0,-4,i,-1
CCOc1ccc(CNS(=O)(=O)c2cc(-c3cc(C)no3)ccc2OC)cc1OC,0,3,0,i,5
CS(=O)(=O)N(CC(=O)NCCSc1ccccn1)c1ccc(F)cc1,7,3,3,i,1
C[C@H](NC(=O)c1[nH]cnc1C(=O)Nc1ccc(CNC(=O)OC(C)(C)C)cc1)C(=O)OC(C)(C)C,22*,2,11*,i,-2
Cc1ccc(-c2cc(-c3ccccc3)c(C#N)c(Br)n2)cc1,-20,1,1,+,2
COC(=O)C1=C(C)N(Cc2ccc(C(F)(F)F)cc2)C(=NCc2ccccc2)NC1c1ccccc1 (configuration not stated),-8,3,0,.,-1
COc1ccc(Cn2cc(F)c(=O)n(C)c2=O)cc1[N+](=O)[O-],-1,4,0,i,-6
CCN(CC)CCCNC(=O)CCc1c(C)n(CC)c2cc(-c3ccccc3OC)nn2c1=O,-141,-40,-51,+,-60
COc1ccc(-c2c(C)oc3c(CN4CCN(C)CC4)c(O)ccc3c2=O)cc1,i,i,i,+,i
Cc1cc(N2CCOCC2)n2cc(-c3ccccc3)nc2n1,-51,-15,-18,+,-28
CN(C)C1=NCCN1CCc1ccc(F)cc1,-8,7,-1,.,1
SMILES,ADAM10 inh,PLC-gamma1 inh,ADAM17 inh,Rce1 inhib,PLCb3 inh
CN1CCN(c2nc3c(c(=O)[nH]c(=O)n3C)n2CCOc2ccccc2)CC1,7,2,-3,i,3
CCCCOC(=O)CCc1n[nH]c(=O)[nH]c1=O,2,-1,-3,i,2
COc1ccc(NC(=O)c2cn3c(nc4ccccc43)c(C#N)c2C)cc1,-37,-9,-3,+,-20
CC1=NN(c2ccccc2)C(=O)C1=Cc1ccccc1,-9,10*,-4,.,5
COc1ccc(-c2c(C(F)(F)F)oc3c(CN4CCN(C)CC4)c(O)ccc3c2=O)cc1,-29,-111,-11,i,-143
O=C(CNc1ccc(C(F)(F)F)cc1)Nc1cccc(S(=O)(=O)N2CCCC2)c1,10,-97,3,.,-4
CCO[C@@H]1OC(C(=O)N2CCN(Cc3ccccc3)CC2)=C[C@H](c2ccccc2)[C@H]1CCCO,3,0,0,+,3
CCN(CC)c1ccc(NC(=O)c2ccccc2)cc1S(=O)(=O)Nc1ccccc1OC,18,-4,9.4*,i,-2
O=C(/C=C/c1ccccc1)NNC(=O)c1cccs1,5,-2,-4,i,-8
O=S1(=O)c2ccc(N3CCSCC3)cc2Oc2ccccc2CN1Cc1cn(Cc2ccc(Cl)cc2)nn1,5,-1,3,.,-6
O=C1CCCN2N=C(SCC(=O)Nc3nc4ccccc4s3)SC2=N1,-2,10*,-3,.,-3
Cc1ccc(C(=O)NCCN2C3=NC[C@H](Cc4ccc(O)cc4)N3C[C@H]2Cc2ccc(O)cc2)cc1Br,8,10*,0,i,7
COc1ccc(-n2nc(C(=O)NCC(=O)N(C)Cc3ccccc3)c3ccccc3c2=O)cc1,2,-24,2,+,-36
COc1ccc(-c2cc(C(F)(F)F)nc(SCC(=O)NCc3cnn(C)c3C)n2)cc1OC,-72,-263,-25,+,-286
CCOC(=O)[C@]12CCC=C1N(Cc1ccccc1)C(=O)[C@H](CC(=O)NCCC(C)C)C2,-10,-2,-5,.,-2
Cc1cccc(-c2nnc(SCc3ccc(C#N)cc3)n2Cc2ccco2)c1,10,2,0,+,2
CC(=O)C1=NN(c2ccc(Cl)cc2)C(c2ccc3c(c2)OCO3)N(C(C)=O)N1C (configuration not stated),12,0,5,i,-10
C=CCNC(=O)CN1CCC(c2nc3ccccc3[nH]2)CC1,2,3,-3,i,-7
CCN(CC)c1ccc(NC(=O)c2cccc(C)c2)cc1S(=O)(=O)Nc1ccccc1OC,25*,-4,13*,i,-3
S=C(NCCCCN(Cc1ccc(Cl)cc1)c1ccc(Br)cn1)NCCCc1cnc[nH]1,-1,10*,0,.,-1
